Experimental data taken from PubChem BioAssay (NCI).
Compounds without any hit were thinned out: in the full panel of roughly 83,000, 20% have a hit.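 Cell lines were cultured in 96-well plates, exposed to a single compound concentration, and assessed for percent growth 48 hours later.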 Calls of active or inactive are those of the source. The calls were made as follows: active = growth percent below 10; inactive = the rest.

Experiments:
Experiment in all cases: NCI-60 one-dose screen, 48 h (100 = growth as untreated, 0 = no growth, -100 = all killed)
Conditions in all cases: 10 µM unless noted
HCT-15 colon = system: HCT-15 colon
HT29 colon = system: HT29 colon
SNB-75 CNS = system: SNB-75 CNS
SNB-19 CNS = system: SNB-19 CNS
U251 CNS = system: U251 CNS
PC-3 prostate = system: PC-3 prostate
UACC-62 melanoma = system: UACC-62 melanoma
LOX IMVI melanoma = system: LOX IMVI melanoma
SK-MEL-28 melanoma = system: SK-MEL-28 melanoma
SK-MEL-2 melanoma = system: SK-MEL-2 melanoma
EKVX NSCLC = system: EKVX NSCLC
SN12C renal = system: SN12C renal
UO-31 renal = system: UO-31 renal
TK-10 renal = system: TK-10 renal
ACHN renal = system: ACHN renal
CAKI-1 renal = system: CAKI-1 renal
CCRF-CEM leukemia = system: CCRF-CEM leukemia
MOLT-4 leukemia = system: MOLT-4 leukemia
A498 renal = system: A498 renal

Measured: growth

CCOC(=O)c1c(C)oc2ncnc(N3CCN(C(=S)Nc4ccccc4)CC3)c12
inactive: HCT-15 colon 90.6% | HT29 colon 102% | SNB-75 CNS 80.5% | SNB-19 CNS 96.5% | U251 CNS 89.7% | PC-3 prostate 91.8% | UACC-62 melanoma 87.2% | LOX IMVI melanoma 90.7% | SK-MEL-28 melanoma 107% | SK-MEL-2 melanoma 95.3% | EKVX NSCLC 91.2% | SN12C renal 92.7% | UO-31 renal 75.1% | TK-10 renal 100% | ACHN renal 92% | CAKI-1 renal 79.6% | CCRF-CEM leukemia 92.3%

COc1cc2c(cc1-c1c(C)noc1C)ncc1nc(C3CCCC3)n([C@H](C)COC(F)F)c12
inactive: HCT-15 colon 16.8% | HT29 colon 18.3% | SNB-75 CNS 37.4% | SNB-19 CNS 49.5% | U251 CNS 39.7% | PC-3 prostate 31.8% | UACC-62 melanoma 20.7% | LOX IMVI melanoma 13.2% | SK-MEL-28 melanoma 53.8% | SK-MEL-2 melanoma 67.8% | EKVX NSCLC 44.2% | SN12C renal 57.3% | TK-10 renal 30.6% | ACHN renal 32.9% | CAKI-1 renal 18.7% | CCRF-CEM leukemia 48.7% | MOLT-4 leukemia 42.3%
active: UO-31 renal -30%

CCOC(=O)c1cc(C(=O)c2ccc(O)c(O)c2)n2ccc(-c3ccn4c(C(=O)c5ccc(O)c(O)c5)cc(C(=O)OCC)c4c3)cc12
inactive: HCT-15 colon 88% | HT29 colon 96% | SNB-75 CNS 87.3% | SNB-19 CNS 93.9% | U251 CNS 97% | PC-3 prostate 89.1% | UACC-62 melanoma 97.9% | LOX IMVI melanoma 89% | SK-MEL-28 melanoma 113% | SK-MEL-2 melanoma 103% | EKVX NSCLC 94.9% | SN12C renal 94.7% | UO-31 renal 63.4% | TK-10 renal 83.3% | ACHN renal 97.4% | A498 renal 96.6% | CCRF-CEM leukemia 84.5%

FC(F)(F)c1[nH]ncc1-c1nc2ccc3n[nH]c(C#Cc4cccnc4)c3c2c2c1CCCC2
inactive: HCT-15 colon 36.1% | HT29 colon 32.5% | SNB-19 CNS 59.9% | U251 CNS 54.7% | PC-3 prostate 47.1% | UACC-62 melanoma 26.8% | LOX IMVI melanoma 33.6% | SK-MEL-28 melanoma 32.4% | SK-MEL-2 melanoma 65.8% | EKVX NSCLC 30.1% | SN12C renal 37.9% | UO-31 renal 19.8% | TK-10 renal 46.4% | ACHN renal 22.6% | CCRF-CEM leukemia 25.2% | MOLT-4 leukemia 14.9%
active: SNB-75 CNS -10.9% | CAKI-1 renal -7%

CCN(CC)CCCCNc1c2ccc(Cl)cc2nc2ccc(OC)cc12
active: HCT-15 colon -21.2% | HT29 colon 3.91% | SNB-75 CNS -95.3% | SNB-19 CNS 1.53% | U251 CNS -9.07% | PC-3 prostate -45.9% | UACC-62 melanoma -30.8% | LOX IMVI melanoma -57.3% | SK-MEL-28 melanoma -82.5% | SK-MEL-2 melanoma 2.05% | EKVX NSCLC -8.96% | SN12C renal 4.57% | UO-31 renal -14.6% | ACHN renal -56.7% | CAKI-1 renal 9.92% | A498 renal -83.9% | MOLT-4 leukemia -22.2%
inactive: TK-10 renal 15.4%

CC1=C[C@H]2c3c(c(O)c(O)c4oc5cc(O)ccc5c(=O)c34)[C@H](c3cc(O)c(O)c4oc5cc(O)ccc5c(=O)c34)[C@H]2C(C)(C)C1
active: UACC-62 melanoma 5.54%
inactive: HCT-15 colon 33.4% | HT29 colon 20.2% | SNB-75 CNS 21.3% | SNB-19 CNS 22.1% | U251 CNS 14.8% | PC-3 prostate 29.7% | LOX IMVI melanoma 16.2% | SK-MEL-28 melanoma 46.9% | SK-MEL-2 melanoma 44.8% | EKVX NSCLC 51.1% | SN12C renal 28.7% | UO-31 renal 46.5% | TK-10 renal 56% | ACHN renal 37.9% | CAKI-1 renal 40.3% | CCRF-CEM leukemia 27.1% | MOLT-4 leukemia 25.3%

Nc1n[nH]c2cc(F)c([C@@H]3Nc4ccc5[nH]ncc5c4[C@H]4C5CCC(C5)[C@@H]34)cc12 (stereo partly specified)
inactive: SNB-19 CNS 35.4% | UACC-62 melanoma 31.5% | LOX IMVI melanoma 12.3% | SK-MEL-28 melanoma 65.8% | SK-MEL-2 melanoma 26.2% | EKVX NSCLC 47.2% | SN12C renal 33.5% | UO-31 renal 38.6% | TK-10 renal 52.5% | ACHN renal 21.1% | CCRF-CEM leukemia 16.6% | MOLT-4 leukemia 16.1%
active: HCT-15 colon 6.23% | HT29 colon 3.7% | SNB-75 CNS -13.5% | U251 CNS 2.97% | PC-3 prostate 8.48% | CAKI-1 renal 9.87%

CC1CCNC(C)C1 (stereo unspecified)
inactive: HCT-15 colon 108% | HT29 colon 110% | SNB-75 CNS 86.5% | SNB-19 CNS 114% | U251 CNS 108% | PC-3 prostate 90.3% | UACC-62 melanoma 102% | LOX IMVI melanoma 100% | SK-MEL-28 melanoma 115% | SK-MEL-2 melanoma 112% | EKVX NSCLC 107% | SN12C renal 103% | UO-31 renal 93.2% | TK-10 renal 109% | ACHN renal 106% | CAKI-1 renal 101% | MOLT-4 leukemia 116%
